The panel holds about 79,000 compounds, 15% with a hit somewhere; the sample as a whole holds those more often. Cut-off read from the data, not from the text of the source: active = growth inhibition above about 70%; inactive = the rest.
Experiments:
[1] = NCI Yeast Anticancer Drug Screen. Data for the rad50 strain (AID 155);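 note: 0% = growth of vehicle-only cultures of the same strain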; conditions: S. cerevisiae rad50 strain growth inhibition; at 50.0 µM; stronger effect = higher value
How it was run: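 Readout: growth inhibition relative to vehicle-treated cultures. Compound exposure was carried out in a genetically defined yeast strain deficient in DNA damage repair.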

[2] = NCI Yeast Anticancer Drug Screen. Data for the mec2-1 strain (AID 157); conditions: S. cerevisiae mec2-1 strain, at 50.0 µM, stronger effect = higher value
How it was run: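 Each compound was tested on mec2-1 yeast, a strain altered in DNA damage repair or cell cycle control. Growth inhibition is reported relative to vehicle.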

[3] = NCI Yeast Anticancer Drug Screen. Data for the sgs1 mgt1 strain (AID 161);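 note: 0% = growth of cultures given vehicle only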; conditions: S. cerevisiae sgs1 mgt1 strain, at 50.0 µM, stronger effect = higher value
How it was run: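 Test agents were incubated with a DNA-repair-mutant yeast strain. Growth was then read and compared against vehicle-treated controls.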

[4] = NCI Yeast Anticancer Drug Screen. Data for the cln2 rad14 strain (AID 165);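 note: 0% = growth equal to vehicle treated cultures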; conditions: S. cerevisiae cln2 rad14 strain, at 50.0 µM, stronger effect = higher value
How it was run: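 Test compounds were added to cln2 rad14 yeast cultures; inhibition of growth was then determined by comparison with vehicle treatment.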

[5] = NCI Yeast Anticancer Drug Screen. Data for the bub3 strain (AID 167); conditions: S. cerevisiae bub3 mutant strain, at 50.0 µM, stronger effect = higher value
How it was run: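 Readout: yeast growth inhibition, expressed relative to vehicle-only wells. The test organism is a mutant strain from a panel with lesions in DNA repair or checkpoint genes.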

[6] = NCI Yeast Anticancer Drug Screen. Data for the mlh1 rad18 strain (AID 175); conditions: S. cerevisiae mlh1 rad18 strain growth inhibition; at 50.0 µM; stronger effect = higher value
How it was run: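 Inhibition values reflect reduced growth of mutant yeast versus vehicle-treated controls following compound exposure; the mutations affect DNA damage repair.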

Measured: growth inhibition

N#CCC(c1ccccc1)(c1ccccc1)c1ccccc1
inactive: [1] 46.4% | [2] 34.8% | [3] 45.9% | [4] 37.1% | [5] 52.4% | [6] 39.6%

COc1ccc(SSc2ccc(OC)cc2)cc1
inactive: [1] 25.9% | [2] -1.1% | [3] 12.2% | [4] 1.95% | [5] 6.2% | [6] 18.8%

C#CC(CCC)NCCCC (centres undefined)
inactive: [1] 16.2% | [2] -8.95% | [3] -8.8% | [4] 3.05% | [5] -4.9% | [6] -1.95%

CC(=O)Nc1ccc[n+](CC(=O)c2ccc(F)cc2)c1
inactive: [1] -8.95% | [2] 0.85% | [3] 4.35% | [4] -42.6% | [5] -5.45% | [6] 8.65%

CC1(C)CCNc2ccccc2S1
inactive: [1] -0.55% | [2] 1.7% | [3] 2.05% | [4] -25.9% | [5] -11.1% | [6] -14.6%

CC(=O)OC[C@]1(C)CCCC2(C)C1CCC1C=C(C)[C@H]3CCC12C3 (some centres undefined)
inactive: [1] 2.05% | [2] -2.85% | [3] -17.8% | [4] -1.65% | [5] -3.1% | [6] 11.3%

CC(=O)[C@@]1(c2ccccc2)N(C(=O)c2ccccc2)[C@@]1(C)C(=O)c1ccccc1
inactive: [1] 22.1% | [2] 2.25% | [3] 14.4% | [4] 53.1% | [5] 3.85% | [6] -0.75%

N#CC(C#N)=C(N)/C(C#N)=C/c1ccc2[nH]ccc2c1
inactive: [1] -11% | [2] 6.95% | [3] -29.2% | [4] -24.9% | [5] -26.6% | [6] -24.1%

C/C(=N/NC(=S)Nc1ccccc1Cl)c1cccc(/C(C)=N\NC(=S)Nc2ccccc2Cl)n1
inactive: [1] 39.4% | [2] 16.9% | [3] 39.8% | [4] 6.3% | [5] 32.1% | [6] 24.7%

Cc1ccc(NC(=O)CC/C(CC(=O)C(C)(C)C)=N\Nc2ccc([N+](=O)[O-])cc2[N+](=O)[O-])cc1C
inactive: [1] 18.6% | [2] -3.55% | [3] -11.7% | [4] 4% | [5] 7.8% | [6] -18.3%

NC(=O)N/N=C1/CCC(O)CC1CC(=O)O (centres undefined)
inactive: [1] -7.85% | [2] -4.75% | [3] -7.05% | [4] 12.7% | [5] -57.9% | [6] -2.95%

Cc1cc2ncn(C3CCCCO3)c2cc1C (centres undefined)
inactive: [1] 8.25% | [2] -10.8% | [3] -9.4% | [4] 13.3% | [5] 3.85% | [6] -26.4%

CCNC(=O)NS(=O)(=O)c1ccc(Sc2ccc(C)cc2)nc1
inactive: [1] -11.2% | [2] -7.3% | [3] -1.1% | [4] -20.5% | [5] 7.2% | [6] 0.7%

Cc1cc2n(n1)C(=O)CC(=O)C2
inactive: [1] 8.4% | [2] 1% | [3] 2.25% | [4] -24.4% | [5] -1.2% | [6] -3.7%

OC(c1ccccc1)c1ccc2c(c1)CCC2 (centres undefined)
inactive: [1] 3.55% | [2] -8.65% | [3] -6.1% | [4] -25.1% | [5] -18% | [6] 5.3%

c1cc2c3c(c1)CCC3CCC2 (centres undefined)
inactive: [1] -50.1% | [2] -48% | [3] -50.9% | [4] 12.8% | [5] -35% | [6] -4.85%

CC(C)(c1ccsc1)c1sccc1C(=O)O
inactive: [1] -4.7% | [2] 2.95% | [3] 8.55% | [4] -19.4% | [5] -2.95% | [6] 16.2%

N#Cc1c(N)ncn1C1OC(CO)C(O)C1O (centres undefined)
inactive: [1] -17.6% | [2] -7.6% | [3] -20.9% | [4] -16.3% | [5] 0.15% | [6] -13.3%

CC(C)=C/C(C)=N/NC(N)=O
inactive: [1] 7.9% | [2] -4.55% | [3] -24.3% | [4] -19.1% | [5] -19.8% | [6] -32.2%

Source: PubChem BioAssay (NCI)
